This is an account of results in PubChem BioAssay (EPA / NIEHS).

Where “and” joins values, the source holds several entries; their conditions need not be identical. Equal entries are not always repeated. Results filed as inconclusive are left out. A structure can be active in one record and inactive in another. Calls of active or inactive are those of the source. How the source made its calls: active means hit-call score of the fitted dose curve at least 0.9, where 1 is the maximum; inconclusive means response in the unintended direction; inactive means score below 0.9.

This assay in a line: Tanguay_ZF_120hpf_OTIC_legacy: (Legacy) Oregon State University Tanguay Lab 120 Hour Post-fertilization zebrafish Assay for Otic Vesicle Malformation (AID 2283639). The procedure:
Tanguay_ZF_120hpf_legacy is a whole embryo, multiplexed endpoint assay using zebrafish larvae exposed for 120 hours post fertilization on a 96-well plate.Tanguay_ZF_120hpf_OTIC_legacy is one of one assay component(s) measured or calculated from the Tanguay_ZF_120hpf_legacy assay. It is designed to make measurements of zebrafish development as detected with brightfield microscopy of developing zebrafish embryos.Data from the assay component Tanguay_ZF_120hpf_OTIC_legacy was analyzed into 1 assay endpoints. This assay endpoint, Tanguay_ZF_120hpf_OTIC_legacy, was analyzed in the positive analysis fitting direction relative to DMSO as the negative control and baseline of activity. Using a type of morphology reporter, gain-of-signal activity can be used to understand changes in developmentals as they relate to the whole embryo. To generalize the intended target to other relatable targets, this assay endpoint is annotated to the zebrafish development intended target family, where the subfamily is otic vesicle morphogenesis.
Zebrafish husbandry: Tropical 5D wild-type adult zebrafish were housed in at an approximate density of 1000 per 100 gallon tank at the Sinnhuber Aquatic Research Laboratory, Oregon State University, Corvallis, OR. Each tank was kept at standard laboratory conditions of 28C on a 14-h light/10-h dark photoperiod in fish water consisting of reverse osmosis water supplemented with a commercially available salt (Instant Ocean). Spawning funnels were placed into the tanks the night prior, and embryos were collected and staged. […] Ten microliters of each row of dilution plate 2 was added to 2 exposure plates. The final DMSO concentration used was 0.64% (vol/vol). Thirty-two embryos were also exposed to 5uM trimethyltin chloride (positive control). Plates were sealed to prevent evaporation and foil covered to reduce light exposure and kept in a 28C incubator. Embryos were statically exposed until 120 hpf. At 24 hpf, embryos were assessed for photomotor response using a custom photomotor response analysis tool (PRAT) and for developmental toxicity endpoints (MO24: mortality at 24 hpf, DP: developmental progression, SM: spontaneous movement, and NC: notochord distortion). At 120 hpf, locomotor activity was measured using Viewpoint Zebralab and assessed for 18 endpoints. Zebrafish acquisition and analysis program (ZAAP), a custom program designed to inventory, acquire, and manage zebrafish data, was used to collect developmental endpoints as either present or absent (i.e., binary responses were recorded). If mortality occurred for an embryo (at either 24 or 120 hpf), the non-mortality endpoints were not measured.
On to `CC(C)(c1ccc(O)cc1)c1ccc(O)cc1`, for which the AC50 was 40.5 µM (active) and 37.7 µM (active); the call was inactive.
`CC(=O)S[C@@H]1CC2=CC(=O)CC[C@]2(C)[C@H]2CC[C@@]3(C)[C@@H](CC[C@@]34CCC(=O)O4)[C@H]12`: the result was inactive.
`O=C(O)C1(C(=O)Nc2ccc(Cl)cc2Cl)CC1`: the call was inactive.
For the molecule `CCCCCOC(=O)COc1cc(N2C(=O)C3=C(CCCC3)C2=O)c(F)cc1Cl`, the call was inactive.
Same read-out and setting: under `S=C([S-])NCCNC(=S)[S-].[Mn+2]` stands “inactive”.
As for `CCOC(=O)C(C)Oc1ccc(Oc2nc3ccc(Cl)cc3o2)cc1` (stereo not given), the molecule was called inactive.
Consider `CCC(C)OC(=O)N1CCCCC1CCO` (stereo not given), for which the outcome was inactive.
`CCCCOCCOCCOCc1cc2c(cc1CCC)OCO2`: the outcome was inactive.
Still for that read-out and setting: under `CN(C)C(=O)Nc1ccc(Cl)c(Cl)c1` stands “inactive”; under `CCOC(=O)C(C)Oc1ccc(Oc2cnc3cc(Cl)ccc3n2)cc1` (stereo not given), “inactive”; under `C[C@]12CC[C@@H]3c4ccc(O)cc4C[C@@H](CCCCCCCCCS(=O)CCCC(F)(F)C(F)(F)F)[C@H]3[C@@H]1CC[C@@H]2O` (stereo not given in full), “inactive”.
Same read-out and setting: under `CCNc1nc(N)nc(Cl)n1` stands “inactive”.
Consider `CC1(C)C(C=C(Cl)Cl)C1C(=O)OCc1cccc(Oc2ccccc2)c1` (stereo not given), for which the molecule was called inactive.
With `c1ccc2[nH]c(-c3cscn3)nc2c1`, the outcome was inactive.
Take `CCN(CC)C(=O)c1cccc(C)c1`: the call was inactive.
Consider `C#C[C@]1(O)CC[C@H]2[C@@H]3CCC4=CC(=O)CC[C@@H]4[C@H]3CC[C@@]21CC`, for which the call was inactive.
`CCCCCCC(C)OC(=O)COc1nc(F)c(Cl)c(N)c1Cl` (stereo not given): the call was inactive.
Still for that read-out and setting: the entry for `CCN(Cc1c(F)cccc1Cl)c1c([N+](=O)[O-])cc(C(F)(F)F)cc1[N+](=O)[O-]` is “inactive”; for `CCOC(=O)NCCOc1ccc(Oc2ccccc2)cc1` it is “inactive”.
The same measure, in the same setting: the entry for `CCSC(=O)N(CC(C)C)CC(C)C` is “inactive”; for `CCCN(CCC)c1c([N+](=O)[O-])cc(C(F)(F)F)c(N)c1[N+](=O)[O-]` it is “inactive”; for `C#CCOC(=O)[C@@H](C)Oc1ccc(Oc2ncc(Cl)cc2F)cc1` it is “inactive”.
As to `CCOC(=O)COc1cc(-n2ncc(C(F)(F)F)c(C)c2=O)c(F)cc1Cl`, the result was inactive.
Take `Cc1nn(C)c(Oc2ccccc2)c1C=NOCc1ccc(C(=O)OC(C)(C)C)cc1`: the outcome was inactive.
As to `CC(=O)[C@H]1CC[C@H]2[C@@H]3CCC4=CC(=O)CC[C@]4(C)[C@H]3CC[C@]12C`, the molecule was called inactive.
As for `COCCO`, the outcome was inactive.
Consider `COc1c(Cl)ccc(Cl)c1C(=O)O`, for which the outcome was inactive.
Regarding `O=C(c1ccc(O)cc1O)c1ccc(O)cc1O`, the result was inactive.
For `O=C(c1ccccc1)C1CCCCC1`, the result was inactive.
In the case of `CCCCOC(=O)[C@@H](C)Oc1ccc(Oc2ccc(C(F)(F)F)cn2)cc1`, the call was inactive.
In the case of `CC(C)CCCCCCc1ccc(O)cc1`, the call was inactive.
As for `CCCCC(CC)CN1C(=O)C2C3C=CC(C3)C2C1=O` (stereo not given), the result was inactive.
The same measure, in the same setting: under `C[C@]12C[C@H](O)[C@H]3[C@@H](CCC4=CC(=O)CC[C@@]43C)[C@@H]1CC[C@@H]2C(=O)CO` stands “inactive”.
As for `CCCCOC(=O)C(C)Oc1ccc(Oc2ccc(C(F)(F)F)cn2)cc1` (stereo not given), the molecule was classed as inactive.
Consider `S=C(S)NCCNC(=S)S.[Mn+2].[S-]C([S-])=NCCN=C([S-])[S-].[Zn+2]`, for which the result was inactive.
For `CCCOC(=O)c1ccc(C(=O)OCCC)nc1`, the result was inactive.
On to `N#CSCSc1nc2ccccc2s1`, for which the molecule was classed as inactive.
With `O=C(O)c1ccccc1`, the result was inactive.
Regarding `O=C(Nc1ccc([N+](=O)[O-])cc1Cl)c1cc(Cl)ccc1O`, the result was inactive.

A word on the AC50: it is the concentration giving half of the maximal activity seen.
